# Shown are actives, neighbours in structure and some others; about 8.7% of the full set was active somewhere.
# Pf growth 96h: Primary qHTS for delayed death inhibitors of the malarial parasite plastid, 96 hour incubation; P. falciparum luciferase reporter growth, 96 h; Potency, µM (highest dose often 28.7 µM), for inactives: at the top dose activity change, negative = inhibition, most hits filed as inhibitors; 6.9% of 320,000 active; AID 504834, 2011
#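 P. falciparum expressing integrated firefly luciferase grown in erythrocytes (2% hematocrit, 0.05% parasitemia final) with compounds for 96 hours at 37 C, 5% CO2. Growth inhibition read as loss of luminescence after adding luciferase detection reagent.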
# Vaccinia Venus: qHTS for Stage-Specific Inhibitors of Vaccinia Orthopoxvirus: Venus Reporter Primary qHTS; 0.46% of 330,000 active; AID 720580, 2013; Potency, µM (doses to about 36.5 µM), without a hit: at the highest dose activity change, negative = inhibition, most hits filed as inhibitors; Vaccinia virus Venus reporter expression, fluorescence; calls by dose curve; tested in A549 cells; further: nearly all actives have a fitted effect of over 30% in size
# AMA1-RON2 inh: qHTS for Inhibitors of AMA1-RON; Towards Development of Antimalarial Drug Lead: Primary Screen; AlphaScreen AMA1-biotinylated RON2 peptide binding; Potency, µM (doses to about 58.2 µM), without a hit: top-dose activity change, negative = inhibition, most hits filed as inhibitors; 0.2% of 360,000 active; AID 720542, 2013;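 further: 0% = vehicle wells and -100% = peptide control; nearly all actives have a fitted effect of over 45% in size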
#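 AMA1 (3D7) with his tag at 25 nM final met compounds first, then biotinylated RON2 peptide at 25 nM; detection used donor plus acceptor beads, 10 µg/mL apiece, read by AlphaScreen after 30 min at room temperature.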
# Pf growth 48h: Primary qHTS for delayed death inhibitors of the malarial parasite plastid, 48 hour incubation | 5.9% of 310,000 active | AID 504832, 2011 | Potency, µM (series often up to 28.7 µM), for the others: at the top dose activity change, negative = inhibition, actives largely listed as inhibitors | P. falciparum luciferase growth in erythrocytes, 48 h
#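 Erythrocytes infected with P. falciparum carrying an integrated firefly luciferase reporter (2% hematocrit, 0.1% parasitemia final) were exposed to compounds in RPMI 1640 with 0.5% Albumax at 37 C, 5% CO2. Growth inhibition was scored as reduced luminescence.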
# Vaccinia mCherry: qHTS for Stage-Specific Inhibitors of Vaccinia Orthopoxvirus: mCherry Reporter Primary qHTS; Vaccinia virus mCherry reporter infection, fluorescence; Potency, µM (titrated, usually from 36.5 µM), without a hit: at the highest dose activity change, negative = inhibition, actives largely listed as inhibitors; 0.63% of 310,000 active; AID 720579, 2013; calls by dose curve; tested in A549 cells; further: nearly all actives have a fitted effect of over 35% in size
# * = called active by the depositor; i = inactive; ? = inconclusive; . = no result shown; [ ] = dose if it differs, or a comment. Unless noted, the call rests on the fitted dose curve; in most records, active means well fitted curve in the direction sought with a large enough effect; inconclusive means small, poorly fitted or top-dose-only effect, or another doubt; inactive means no such curve, though single readings can be large; an effect the other way counts as inactive or inconclusive. Unless noted, on the % scale 0 is the no-effect control and ±100 the full control effect; potency means the concentration at half of the fitted maximal effect.
SMILES,Pf growth 96h,Vaccinia Venus,AMA1-RON2 inh,Pf growth 48h,Vaccinia mCherry
COC(=O)c1c(NC(=O)CSc2nnc(Cn3nnc4ccccc43)n2C)sc(C)c1C,7.38µM*,-14.1%,0.0%,-23.3%,-12.8%
COc1cc(/C=N/NC(=O)C23CC4CC(CC(C4)C2)C3)cc(Br)c1O,-21.1%,-5.4%,25.8%,7.5%,-23.8%
CSc1ccc(-c2ccc(C(=O)NCC3CCCO3)c(N3CCC(O)CC3)n2)cc1 (centres undefined),.,4.9%,.,.,-12.5%
C=CCOc1ccc(/C=C2\SC(=Nc3cccnc3)NC2=O)cc1,10.4µM*,34.7%,3.6%,?,i
COC(=O)c1ccccc1NC(=O)Cc1nc(-c2ccc(OC)cc2)no1,.,-15.1%,.,.,i
COc1ccc(CN2C(=O)C(Cc3ccccc3)Nc3ncnc(N4CCOCC4)c32)cc1 (centres undefined),?,-11.1%,11.1%,?,2.4%
Cc1ccc(S(=O)(=O)N(C)/N=C/c2ccc(N(C)C)cc2)cc1,62.1%,-8.3%,25.1µM*,.,?
CC1=NN(C(=O)CSCc2ccccc2)C(O)(c2ccc(F)cc2)C1 (centres undefined),1.1%,-10.6%,52.4%,-7.6%,-25.0%
O=C(c1ccco1)N1CCN(Cc2cc(=O)c(OCc3ccccc3Cl)co2)CC1,?,0.0%,-8.1%,?,-6.0%
COc1ccc(N2CCN(C(=O)C(=O)c3cn(CC(=O)N4CCCCCC4)c4ccccc34)CC2)cc1,10.4µM*,-5.5%,-22.3%,?,-9.8%
CCOC(=O)c1c(CSC(=N)N)n(-c2ccc(Br)cc2)c2cc(Br)c(OC(C)=O)cc12,?,-14.0%,5.4%,1.85µM*,-19.1%
O=C(Nc1ccc[n+](CC(=O)c2cccc3ccccc23)c1)c1ccccc1,?,?,5.0%,?,15.8µM*
COc1ccc2ccccc2c1/C=N/NC(=O)c1cccc(C)c1,.,.,14.3%,.,.
COc1ccc(S(=O)(=O)N(C)C)cc1NCC(=O)Nc1ccc(Br)c(C)c1,?,-19.6%,-26.0%,10.4µM*,-27.6%
O=C(Nc1nc(-c2ccccc2)cs1)Nc1ccc(F)cc1F,-14.5%,-12.2%,-6.2%,20.7%,-26.9%
Cc1cc(Cl)c(S(=O)(=O)NCC2CCCO2)cc1OCC(=O)NC1CCCCC1 (centres undefined),5.86µM*,.,-2.3%,.,.
CCc1ccc(NC(=O)c2cc3c([nH]c2=O)CC(C)(C)CC3=O)cc1,.,-1.7%,.,.,-1.0%
O=C(NCc1ccc(F)cc1)c1cc(-c2ccncc2)nc2ccccc12,?,-1.4%,-2.0%,3.7µM*,-17.7%
CCOC(=O)N1CCN(C(=O)CSc2nnc(-c3ccc(C)c(C)c3)o2)CC1,9.28µM*,?,-0.5%,.,10µM*
Cc1nc2ccc(S(=O)(=O)NC(CC(C)C)C(=O)NCc3ccc(Cl)cc3)cc2s1 (centres undefined),.,-9.1%,.,.,-13.8%
O=C(Nc1nc2ccccc2n1CCN1CCCC1)c1ccc(Cl)cc1,?,-16.6%,-7.2%,?,.
CCCC1(C(=O)O)NC(c2ccc(OC)cc2O)C2C(=O)N(c3ccc(OC)cc3)C(=O)C21 (centres undefined),14.7µM*,2.6%,118.3%,.,3.9%
Cc1nnc(N/N=C/c2ccccc2F)n1N,3.6%,.,37.0%,26.5%,.
O=C(NCc1nnc2n1CCN(Cc1cc3c(cc1Cl)OCO3)CC2)c1cccc(F)c1,.,-24.1%,.,.,-5.9%
CCCC(=O)NC(c1ccc(OC)c(OC)c1)c1cc(Cl)c2cccnc2c1O (centres undefined),?,?,28.0%,9.28µM*,12.6µM*
CC1CC(C)CN(Cc2nc(N)nc(Nc3ccccc3)n2)C1 (centres undefined),10.4µM*,-20.7%,41.7%,?,.
O=C(O)Cn1cc(C(=S)N2CCOCC2)c2ccccc21,.,.,1.9%,-2.2%,.
CCN(CC)c1ccc(NC2CC(=O)N(CCc3ccc(OC)cc3)C2=O)cc1 (centres undefined),1.85µM*,9.9%,-20.2%,4.65µM*,-8.0%
